Values without a mark were called inactive. The call rests on the fitted dose curve.
On the % scale 0 is the no-effect control and ±100 the full control effect.

A short description of the experiment: qHTS assay to identify small molecule agonists of the sonic hedgehog signaling (Shh) pathway (AID 1259368).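 Further: NIH/3T3-derived 3T3Gli1-Luc cells carrying a stable Gli1-driven firefly luciferase reporter; nearly all actives have a fitted effect of over 15% in size.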 Particulars: NIH/3T3 Gli1-Luc reporter, luciferase, 24 h, hits give high values; series mostly up to 92.4 µM; activity change: at the top concentration. The source says:
National Center for Advancing Translational Sciences [NCATS]
NIH Chemical Genomics Center [NCGC]
U.S. Environmental Protection Agency [EPA]
National Institutes of Environmental Health Sciences [NIEHS]
National Toxicology Program [NTP]
The sonic hedgehog (Shh) pathway is essential for normal embryonic development. Dysregulation of the Shh pathway can cause severe developmental defects in organs. Therefore chemicals that interfere with the pathway are potential developmental toxicants. A cell line designated 3T3Gli1-Luc (DMB/OARSA/CFSAN/FDA, Laurel, MD), a NIH/3T3 derived clone containing stably integrated Gli1-Luc reporter is used to detect chemical interference of the Shh pathway, by changes in the expression of the firefly Luc gene under the control of the Gli1 transcriptional response element. This cell line was used to screen Tox21 libraries for identifying and prioritizing the potential developmental toxicants that interfere Shh pathway.
3T3 Gli1-Luc cells were dispensed at 2,000 per well in 5uL of culture medium into white solid bottom 1536-well plates (Greiner Bio-One, Monroe, NC) using a Multidrop Combi (Thermo Scientific, Waltham, MA) dispenser. The assay plates were incubated at 37 C and 5% CO2 for 4hr, and then 23nL of compounds dissolved in DMSO and positive control were transferred using a Pintool station (Wako, San Diego, CA). The assay plates were incubated at 37C and 5% CO2 for 24hr. For luciferase read, 4uL of Amplite Luciferase reporter gene assay reagent (AAT Bioquest, Inc. Sunnyvale, CA) was added to each well of the assay plates using Flying Reagent Dispenser (FRD, Aurora Discovery, San Diego, CA) and incubated at room temperature for 30min. The luminescence signal was measured using a ViewLux plate reader (Perkin Elmer, Shelton, CT).
(In general: In qHTS, concentration-response curves come from the screen itself.)
As for `CC/C=C\CCOC(=O)c1ccccc1O`, the “activity change” value was 0.984%.

For `Cc1c(N)cccc1Cl`, the “activity change” value is -0.399%.

In the case of `OCC1(CO)COCOC1`, the “activity change” value was 0.58%.

With `C=C(C)[C@@H]1CC=C(C)C(=O)C1`, the “activity change” value was 0.589%.

Consider `CC1=C(C(=O)O)N2C(=O)[C@@H](NC(=O)[C@H](N)c3ccccc3)[C@H]2SC1`, for which the “activity change” value was -0.168% [at 42.5 µM].

With `CCc1occc(=O)c1O`, the “activity change” value is 2.15%.

On to `Cc1c(Cl)cccc1Cl`, for which the “activity change” value was -0.624%.

On to `COCCc1ccccn1`, for which the “activity change” value is -0.0894% [at 42.5 µM].

For the molecule `C[C@]12CCC(=O)C=C1CC[C@H]1[C@@H]3CC[C@](O)(C(=O)CO)[C@@]3(C)C[C@H](O)[C@@]12F`, the “activity change” value is -0.859% [at 42.5 µM].

As for `COS(=O)(=O)O`, the “activity change” value was 3.26%.

For the molecule `CN(C)CCCCl`, the “activity change” value is 0.165%.

Take `Cc1ncc([N+](=O)[O-])n1CC(C)O` (stereo not given): the “activity change” value is 0.292% [at 42.5 µM].

With `C/C=C(\C)C(C)=O`, the “activity change” value was 0.132%.

Regarding `CCOC(=O)CC1(C)OCC(C)O1` (stereo not given), the “activity change” value is -0.0315%.

In the case of `CC(C)Nc1ccccc1`, the “activity change” value was 1.62%.

Turning to `O=C1NC(c2ccccc2)(c2ccccc2)C(=O)N1COP(=O)(O)O`, the “activity change” value was 0.555% [at 42.5 µM].

Regarding `COc1cc(/C=C/C(N)=O)cc(OC)c1OC`, the “activity change” value was -1.4% [at 42.5 µM].

Consider `CC(C)C1OCCN1CCOC(=O)NCCCCCCNC(=O)OCCN1CCOC1C(C)C` (stereo not given), for which the “activity change” value is 0.0095%.

For `C#CCN[C@@H]1CCc2ccccc21`, the “activity change” value was -0.54% [at 42.5 µM].

Consider `NCC1(Cc2noc(=O)[nH]2)CCCCC1`, for which the “activity change” value was 0.611%.

Consider `C/C(CC(C)C)=N\O`, for which the “activity change” value was 1.39%.

For the molecule `Cc1ccc(C(=O)O)cc1[N+](=O)[O-]`, the “activity change” value is -2.12%.

For the molecule `CC12CCC(C1)C(C)(C)C2O` (stereo not given), the “activity change” value is 0.282%.

Take `N#Cc1ccccc1O`: the “activity change” value is 0.154%.

For `CC(C)CO`, the “activity change” value was 1.8%.

As for `CC(=O)CC(=O)Nc1ccc(C)cc1C`, the “activity change” value is 0.15%.

Consider `O=C[O][Al]([O]C=O)[O]C=O`, for which the “activity change” value was 1.68%.

For the molecule `CCCc1ccc(O)cc1`, the “activity change” value was -0.415%.

With `CC(=O)CC(=O)OC(C)(C)C`, the “activity change” value was -0.0799%.

As for `C[C@@H](O)C(=O)O`, the “activity change” value was 0.391%.

Consider `CCO[Si](CC)(OCC)OCC`, for which the “activity change” value was 0.0526%.

In the case of `Cc1ccccc1C(N)=O`, the “activity change” value is 1.14%.

As for `CC1(C)Cc2cccc(N)c2O1`, the “activity change” value was -0.537%.

For `O=C(NCN1CCOCC1)c1cnccn1`, the “activity change” value is 0.428% [at 42.5 µM].

For the molecule `CN1C[C@@H]2C[C@H]1CN2c1cc2c(cc1F)c(=O)c(C(=O)O)cn2C1CC1`, the activity change is -1.48% [at 18.9 µM].

As for `OCC1CCC(CO)CC1` (stereo not given), the “activity change” value is 0.139%.

In the case of `CC(Oc1cc(Cl)ccc1Cl)C(=O)O` (stereo not given), the “activity change” value is -0.0335%.

As for `CC(C)OC(=O)CCC(=O)OC(C)C`, the “activity change” value is 0.049%.

As for `CC(O)COC(C)(C)C` (stereo not given), the “activity change” value is 0.283%.

`COc1c2occc2c(OC)c2c(=O)cc(C)oc12`: the “activity change” value was 0.0244% [at 42.5 µM].

The values are drawn from PubChem BioAssay (Tox21).
